Inconclusive results are not listed. Active and inactive are the calls of the source. Unless noted, the call rests on the fitted dose curve; in most records, active means well fitted curve in the direction sought with a large enough effect; inconclusive means small, poorly fitted or top-dose-only effect, or another doubt; inactive means no such curve, though single readings can be large; an effect the other way counts as inactive or inconclusive. Starred links: 1 amine or outer side, 2 acyl side, 3 side chain; linkers in the order of their positions; H or OH if unused. Positions of bridges follow the written chain, without caps; N, C: chain ends. Non-standard residues stand in square brackets, D forms with d. Residues, ends and D or L forms follow the SMILES beside them. Chains are numbered I, II in the order given. Actinocin(9to1) = Cc1c2oc3c(C)ccc(C(=O)[*:1])c3nc-2c(C(=O)[*:2])c(N)c1=O; NMeV = CN[CH](C(=O)O)C(C)C; Sar = CNCC(=O)O
Biological target: Hexokinase-4 (Homo sapiens) + Glucokinase regulatory protein (Homo sapiens) (UniProt P35557+Q14397)
Assay: qHTS assay for inhibitors of recombinant human GCK-GKRP interaction: HTRF assay (AID 743207);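 further: 0% = DMSO with GCK present and -100% = DMSO wells lacking GCK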
Settings: recombinant GCK-GKRP HTRF binding, 60 min, with sorbitol-6-phosphate; series mostly up to 57.5 µM
Summary of the method: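 After 60 min equilibration at room temperature with anti-FLAG XL665 and anti-GST antibodies, FRET ratio (665/615 nm, excitation 320 nm) was read. Proteins: GST-GCK and FLAG-GKRP, each 5 nM, plus 2 uM S6P, pH 7.1 buffer; GCK-free wells define minimum signal.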

Chain of Hexokinase-4 (Homo sapiens) + Glucokinase regulatory protein (Homo sapiens) (P35557 whole entry, looked up): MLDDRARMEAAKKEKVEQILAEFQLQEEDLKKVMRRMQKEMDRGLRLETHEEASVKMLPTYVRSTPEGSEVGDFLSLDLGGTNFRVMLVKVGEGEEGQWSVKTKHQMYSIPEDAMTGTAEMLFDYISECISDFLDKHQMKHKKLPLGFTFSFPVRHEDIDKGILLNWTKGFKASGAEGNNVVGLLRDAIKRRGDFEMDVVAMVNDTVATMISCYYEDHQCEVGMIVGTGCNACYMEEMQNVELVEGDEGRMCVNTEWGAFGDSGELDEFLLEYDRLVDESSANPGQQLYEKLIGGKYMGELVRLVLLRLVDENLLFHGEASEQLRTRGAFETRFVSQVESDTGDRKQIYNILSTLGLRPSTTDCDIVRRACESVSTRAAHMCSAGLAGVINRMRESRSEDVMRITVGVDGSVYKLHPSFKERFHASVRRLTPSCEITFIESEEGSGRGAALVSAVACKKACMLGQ
Chain of Hexokinase-4 (Homo sapiens) + Glucokinase regulatory protein (Homo sapiens) (Q14397 whole entry, looked up): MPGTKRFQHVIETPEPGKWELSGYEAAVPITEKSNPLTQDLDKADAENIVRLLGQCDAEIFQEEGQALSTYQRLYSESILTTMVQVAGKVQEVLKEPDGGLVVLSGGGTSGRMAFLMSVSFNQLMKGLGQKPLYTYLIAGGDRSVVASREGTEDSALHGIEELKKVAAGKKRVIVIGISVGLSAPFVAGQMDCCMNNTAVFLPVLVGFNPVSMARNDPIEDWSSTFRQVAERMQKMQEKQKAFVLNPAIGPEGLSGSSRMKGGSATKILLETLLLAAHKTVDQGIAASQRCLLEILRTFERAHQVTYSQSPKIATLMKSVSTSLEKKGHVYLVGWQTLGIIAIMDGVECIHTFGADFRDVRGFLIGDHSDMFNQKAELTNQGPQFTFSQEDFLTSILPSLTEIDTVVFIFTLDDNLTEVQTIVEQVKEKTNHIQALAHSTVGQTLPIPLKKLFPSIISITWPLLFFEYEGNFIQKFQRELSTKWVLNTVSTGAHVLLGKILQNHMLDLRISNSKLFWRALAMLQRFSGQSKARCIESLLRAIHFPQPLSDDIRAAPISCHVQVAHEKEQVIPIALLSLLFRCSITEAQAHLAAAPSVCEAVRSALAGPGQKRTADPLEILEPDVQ

SMILES | outcome
CN[C@H](CC(C)C)C(=O)N[C@H]1C(=O)N[C@@H](CC(N)=O)C(=O)N[C@@H]2C(=O)N[C@H]3C(=O)N[C@H](C(=O)N[C@H](C(=O)O)c4cc(O)cc(O)c4-c4cc3ccc4O)[C@H](O)c3ccc(c(Cl)c3)Oc3cc2cc(c3O[C@@H]2O[C@H](CO)[C@@H](O)[C@H](O)[C@@H]2O[C@H]2C[C@](C)(N)[C@H](O)[C@H](C)O2)Oc2ccc(cc2Cl)[C@H]1O | inactive
COc1ccc2cc([S+]([O-])Cc3ncc(C)c(OC)c3C)nc2c1 | inactive
O=c1[nH]c(=O)n([C@H]2C[C@@H](O)[C@@H](CO)O2)cc1C=CBr | inactive

System: not listed separately
Assay: qHTS Assay for Identifying Gametocytocidal Compounds (AID 743244); further: potency means the concentration at half of the fitted maximal effect;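 on max response: on the % scale 0 is the no-effect control and ±100 the full control effect; actives lower the fluorescent signal which means gametocytes are killed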
Settings: P. falciparum 3D7 stage III-V gametocytes, alamarBlue, 72 h; max response: stronger effect = lower value
Summary of the method: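 P. falciparum 3D7 stage III–V gametocytes (20,000 cells/well) were exposed to compounds for 72 h at 37 °C, 5% CO2. AlamarBlue was then added for 24 h; decreased resorufin fluorescence (Ex 525/Em 598 nm) indicated loss of viability.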

SMILES | max response | Potency
COc1cc2c(cc1OC)[C@@H]1C(=O)c3ccc4c(c3O[C@@H]1CO2)C=CC(C)(C)O4 | -5.53% (inactive) | –
Cn1c(Nc2ccc(C(F)(F)F)cc2)nc2cc(Oc3ccnc(-c4ncc(C(F)(F)F)[nH]4)c3)ccc21 | – | 23.5 µM (active)
C#CCC(Cc1cnc2nc(N)nc(N)c2n1)c1ccc(C(=O)N[C@@H](CCC(=O)O)C(=O)O)cc1 (some centres undefined) | 4% (inactive) | –
Cc1ccccc1C(=O)Nc1ccc(C(=O)N2CCCC(O)c3cc(Cl)ccc32)c(C)c1 (centres undefined) | 1.39% (inactive) | –
CN[C@H](CC(C)C)C(=O)N[C@H]1C(=O)N[C@@H](CC(N)=O)C(=O)N[C@@H]2C(=O)N[C@H]3C(=O)N[C@H](C(=O)N[C@H](C(=O)O)c4cc(O)cc(O)c4-c4cc3ccc4O)[C@H](O)c3ccc(c(Cl)c3)Oc3cc2cc(c3O[C@@H]2O[C@H](CO)[C@@H](O)[C@H](O)[C@@H]2O[C@H]2C[C@](C)(N)[C@H](O)[C@H](C)O2)Oc2ccc(cc2Cl)[C@H]1O | -6.25% (inactive) | –
N#Cc1ccc(COC[C@H]2O[C@@H](n3c(NCc4ccc(Cl)c(Cl)c4)nc4c(N)ncnc43)[C@@H](O)[C@@H]2O)cc1 | -16.6% (inactive) | –
COc1ccc2cc([S+]([O-])Cc3ncc(C)c(OC)c3C)nc2c1 | 2.05% (inactive) | –
Nc1ccn(C[C@@H](CO)OCP(=O)(O)O)c(=O)n1 | 0.0749% (inactive) | –
COC(=O)C1C2CC3c4[nH]c5cc(OC)ccc5c4CCN3CC2CC(OC(=O)c2cc(OC)c(OC)c(OC)c2)C1OC (centres undefined) | – | 42.9 µM (active)
CCCCCCCN(CC)CCCC(O)c1ccc(NS(C)(=O)=O)cc1 (centres undefined) | -2.04% (inactive) | –
Nc1ccn(C2CO[C@H](CO)O2)c(=O)n1 (some centres undefined) | 19.9% (inactive) | –
CCCCCCCCCCCCCCCC(=O)OC[C@@H](NC(=O)C(Cl)Cl)[C@H](O)c1ccc([N+](=O)[O-])cc1 | 5.04% (inactive) | –
O=c1[nH]c(=O)n([C@H]2C[C@@H](O)[C@@H](CO)O2)cc1C=CBr | 30.7% (inactive) | –

System: not listed separately
Assay: qHTS assay for cell viability of HEK293 cells (AID 743288); further: on the % scale 0 is the no-effect control and ±100 the full control effect; nearly all actives have a fitted effect of over 50% in size
Settings: ATP luminescence (CellTiter-Glo), 18 h, stronger effect = lower value
Summary of the method: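 Total intracellular ATP, measured with a luciferase-coupled reagent, indicates the number of viable HEK293 cells. Exposure to test chemicals lasts 18 h at 37 C in 1,536-well format at 2,000 cells/well.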

SMILES | max response
Cc1cc(O)c2c(c1)C(=O)c1cccc(O)c1C2=O | -7.7% (inactive)
O=C1c2cccc(O)c2C(=O)c2c(O)cc(CO)cc21 | -3.37% (inactive)
C[C@]12CC[C@@H]3c4ccc(O)cc4CC[C@H]3[C@H]1CC[C@H]2O | -7.02% (inactive)
OC[C@@H](O)[C@@H](O)[C@H](O)[C@@H](O)CO | -5.81% (inactive)

System: not listed separately
Assay: qHTS assay for cell viability of the p53RE-bla HCT-116 cell line (AID 743292); further: on the % scale 0 is the no-effect control and ±100 the full control effect; nearly all actives have a fitted effect of over 55% in size
Settings: p53RE-bla HCT-116 viability, ATP luminescence, 16 h; series mostly up to 95 µM
Summary of the method: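 HCT-116 p53RE-bla cells seeded 4,000/well; 5 h at 37 C; compound (DMSO) added; 16 h at 37 C; CellTiter-Glo added, 30 min RT; luminescence read.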

SMILES | outcome
CC(C=CC1=C(C)CCCC1(C)C)=CC=CC(C)=CC(=O)Nc1ccc(O)cc1 | inactive
Cc1cc(O)c2c(c1)C(=O)c1cccc(O)c1C2=O | inactive
O=C1c2cccc(O)c2C(=O)c2c(O)cc(CO)cc21 | inactive
C[C@]12CC[C@@H]3c4ccc(O)cc4CC[C@H]3[C@H]1CC[C@H]2O | inactive

System: not listed separately
Assay: qHTS profiling for inhibitors of Plasmodium falciparum (3D7) proliferation (AID 743322; call rule not given here;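 further: infected erythrocytes exposed to compound for 72 h before lysis; 100% = DMSO vehicle wells and 0% = 0.29 µM artemisinin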)
Settings: P. falciparum 3D7 proliferation; at 28.7 µM (top of the series)
Summary of the method: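 Erythrocytes infected with P. falciparum (0.3% parasitemia, 2.5% hematocrit) incubated with compounds 72 h at 37 C, 5% CO2. Lysis with saponin/Triton buffer containing SYBR Green I, overnight at room temperature in the dark; DNA fluorescence (485/535 nm) normalised to 0.29 uM artemisinin and DMSO.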

SMILES | remaining parasite growth % (stronger effect = lower value)
COc1cc2c(cc1OC)[C@@H]1C(=O)c3ccc4c(c3O[C@@H]1CO2)C=CC(C)(C)O4 | 39.1%
Cn1c(Nc2ccc(C(F)(F)F)cc2)nc2cc(Oc3ccnc(-c4ncc(C(F)(F)F)[nH]4)c3)ccc21 | -1.53%
NC(=O)c1ncn([C@@H]2O[C@H](CO)[C@@H](O)[C@@H]2O)c1N | 94.2%
N#Cc1ccc(COC[C@H]2O[C@@H](n3c(NCc4ccc(Cl)c(Cl)c4)nc4c(N)ncnc43)[C@@H](O)[C@@H]2O)cc1 | 37.7%
O=C(O)CCCCC(CCSCc1ccccc1)SCc1ccccc1 (centres undefined) | 84%
Cc1c2oc3c(C)ccc(C(=O)NC4C(=O)NC(C(C)C)C(=O)N5CCCC5C(=O)N(C)CC(=O)N(C)C(C(C)C)C(=O)OC4C)c3nc-2c(C(=O)NC2C(=O)NC(C(C)C)C(=O)N3CCCC3C(=O)N(C)CC(=O)N(C)C(C(C)C)C(=O)OC2C)c(N)c1=O (centres undefined) (I: TVP[Sar][NMeV] / II: TVP[Sar][NMeV]; ester I:1-I:C, II:1-II:C; linker I:N-II:N via Actinocin(9to1); configuration not given here) | -4%
CN(C)c1ccc2cc(C(=O)N[C@@H](CCCN=C(N)CCl)C(=O)NCc3ccccc3)ccc2c1 | 6.68%
COc1cccc2c1C(=O)c1c(O)c3c(c(O)c1C2=O)C[C@@](O)(C(=O)CO)C[C@H]3O[C@H]1C[C@H](N)[C@H](O)[C@H](C)O1 | -4.47%
COC(=O)C1C2CC3c4[nH]c5cc(OC)ccc5c4CCN3CC2CC(OC(=O)c2cc(OC)c(OC)c(OC)c2)C1OC (centres undefined) | 1.2%
Nc1ncn([C@@H]2O[C@H](CO)[C@@H](O)[C@@H]2O)c(=O)n1 | 96.3%
COc1cc(C)c(Sc2cnc(NC(=O)c3ccc(CNC(C)C(C)(C)C)cc3)s2)cc1C(=O)N1CCN(C(C)=O)CC1 (centres undefined) | 8.84%
COc1cc(C=CC(=O)CC(=O)C=Cc2ccc(O)c(OC)c2)ccc1O | -1.44%
c1ccc2c(Oc3nc(Nc4ccc(N5CCOCC5)cc4)c4ncn(C5CCCCC5)c4n3)cccc2c1 | -0.456%
O=C(O)CCCCCC(=O)NN=C1CCCC1 | 92.8%
O=C(C[C@@H]1CC=CCCC(=O)O[C@H](c2ccccc2)CNC1=O)NCc1ccc(Cl)cc1 | 94.2%

— PubChem BioAssay (NCATS)
